Bioassay records deposited in PubChem BioAssay by several laboratories.
Mcl1-Noxa inh = disrupts binding of human Mcl-1 to Noxa peptide. Q07820. TR-FRET Mcl-1/Noxa peptide binding, 2 h. inhibition, % at 21.7 µM. hit rate 1.5% among 220,000. AID 1022;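 active = compounds that cut the protein-peptide binding signal by more than 50% relative to plate controls in a single-dose test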;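 also: His-tagged Mcl-1 with rhodamine Noxa BH3 peptide and terbium anti-His antibody; 0% = Mcl-1 plus Noxa peptide wells and 100% = peptide-only wells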
Target sequence (Q07820 whole entry, looked up): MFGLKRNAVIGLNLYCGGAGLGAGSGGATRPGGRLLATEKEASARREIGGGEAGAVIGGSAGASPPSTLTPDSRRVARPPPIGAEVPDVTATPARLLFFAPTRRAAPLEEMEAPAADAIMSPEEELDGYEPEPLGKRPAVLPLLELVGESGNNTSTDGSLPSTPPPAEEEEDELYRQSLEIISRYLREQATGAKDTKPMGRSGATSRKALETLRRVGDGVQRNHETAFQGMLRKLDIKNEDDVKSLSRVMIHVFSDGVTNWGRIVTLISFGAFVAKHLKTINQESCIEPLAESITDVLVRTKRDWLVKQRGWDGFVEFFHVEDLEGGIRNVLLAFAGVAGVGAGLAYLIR
Bim-Mcl-1 = disrupts Bim peptide binding to human Mcl-1; Bead-based flow cytometry, Bim peptide-Mcl-1 binding; inhibition, % at 10 µM; hit rate 0.1% among 190,000; in the data active = inhibition above about 40%;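 also: 0% = no compound tracer wells and 100% = peptide blocker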
TNF necrop inh = inhibitors of TNF-alpha induced necroptosis in Jurkat FADD-/- cells; Jurkat FADD-/- TNF necroptosis rescue, ATP luminescence, 24 h; 0 = TNF only, 100 = no-TNF cells; activation (protection from cell death), % at 10 µM; hit rate 0.068% among 220,000; AID 463075;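 active = activation, meaning protection from cell death, of at least 50% relative to plate controls; inactive = activation below 50%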;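 also: necroptosis triggered by 40 ng/mL TNF-alpha added together with compound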
Mcl1 Bid PPI = Mcl-1/Bid interaction inhibition. inhibition, % at 21.7 µM. TR-FRET Mcl-1/Bid-Dy647 peptide binding, 1536-well. hit rate 0.97% among 220,000. AID 1021. Q07820;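 active = compounds that cut the binding signal by more than half at the single screening dose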;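 also: His-tagged Mcl-1 with europium anti-His antibody binding Bid BH3 peptide; 0% = Mcl-1 plus peptide wells and 100% = peptide-only wells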
L929 necroptosis = L929 zVAD cell death inhibition; L929 zVAD necroptosis rescue, ATP luminescence, 24 h; with zVAD 60 µM; viability rescue, % at 10 µM; hit rate 0.38% among 220,000;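 active = activation, scaled between plate controls, above about 75%, limit read from the data; inactive = activation under that limit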;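 also: 0% = zVAD with DMSO and 100% = DMSO alone without zVAD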
MCL1-BIM inh = MCL1-BIM-BH3 interaction inhibition (human); GST-MCL1 / FITC-Bim-BH3 fluorescence polarization; inhibition, % at 10.9 µM; hit rate 0.68% among 320,000;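 active = inhibition above the mean inhibition of all tested compounds plus 3 SD, set per campaign, cut at about 40% in these data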;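 also: 0% = DMSO wells and 100% = unlabeled Bim-BH3 peptide control; higher means more loss of mP so more displacement of Bim peptide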
Bcl-xL conf = counter-screen for MCL1 inhibitors: confirmation of human Bcl-xL inhibitors; shares compounds with MCL1-BIM inh; GST-Bcl-xL / FITC-Bim BH3 peptide FP binding; inhibition, % at 10.9 µM; hit rate 54% among 1,700;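 active = inhibition above a cutoff equal to the mean inhibition of all tested compounds plus 3 SD, cut at about 30% in these data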;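 also: 0% = DMSO wells and 100% = unlabeled Bim BH3 control peptide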
MCL1 BIM confirm = MCL1-BIM-BH3 interaction inhibition, confirmation. shares compounds with MCL1-BIM inh. GST-MCL1 / FITC-Bim-BH3 fluorescence polarization. inhibition, % at 10.9 µM. hit rate 61% among 1,700. AID 2168;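 active = inhibition above the average of all tested compounds plus 3 SD, cut at about 40% in these data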;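 also: 0% = DMSO wells and 100% = unlabeled Bim-BH3 control peptide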
Numbers without * were called inactive; / = no result shown; + = active, no number. A selection: hits, their analogues and other compounds. The true share with any hit is near 2.4%.

SMILES | Mcl1-Noxa inh | Bim-Mcl-1 | TNF necrop inh | Mcl1 Bid PPI | L929 necroptosis | MCL1-BIM inh | Bcl-xL conf | MCL1 BIM confirm
Nc1nc(=S)c2ncn(C3OC(CO)C(O)C3O)c2[nH]1 (stereo not given) | 89* | / | -9 | -119 | 0 | 82* | 15 | 47*
O=C(COc1ccc2cc(-c3ccccc3)c(=O)oc2c1)NCC1CCC(C(=O)O)CC1 (stereo not given) | / | / | / | / | / | -9 | / | /
CC(Oc1ccc(F)cc1)C(=O)Nc1cccc(-c2nn[nH]n2)c1 (stereo not given) | / | / | / | / | / | 41* | -4 | -23
O=C(Nc1ccn(CC(=O)N2CCN(c3ccccn3)CC2)c(=O)n1)OCc1ccccc1 | / | / | / | / | / | 6 | / | /
CC(C)(C)OC(=O)N[C@@H](Cc1ccccc1)C(=O)NCC1CCC(C(=O)N[C@@H](CC(=O)O)C(=O)O)CC1 (stereo not given in full) | / | / | / | / | / | 2 | / | /
Cc1onc(-c2c(F)cccc2Cl)c1C(=O)OCC(=O)NC1CC1 | 21 | -1 | -1 | -3 | 0 | 7 | / | /
O=C(c1cccs1)N1CCN(C23CC4CC(CC(C4)C2)C3)CC1 | / | / | / | / | / | -1 | / | /
COC(=O)c1cc2n3ccccc3c(C)c(-c3ccccc3)c-2c1C(=O)OC | -1 | -1 | -1 | -16 | 0 | 119* | 111* | 140*
COc1cc(/C=C(\C#N)c2nc3ccc(C)cc3[nH]2)c([N+](=O)[O-])cc1OC | 18 | -5 | -1 | -6 | 0 | -24 | / | /
Cc1cc(=O)n2nc(N3CCCC(C(=O)NC4CCCCC4C)C3)sc2n1 (stereo not given) | / | / | / | / | / | 0 | / | /
COc1ccc(N2CCN(C(=O)[C@@H](NC(=O)c3ccccc3Cl)C(C)C)CC2)cc1 | / | / | / | / | / | -2 | / | /
CCn1c(SCC(=O)N/N=C/C=C\c2ccco2)nc2ccccc21 | 18 | -3 | 1 | -42 | 0 | 48* | 17 | 34
COc1cccc(C(=O)N2CCN(C(=O)c3cccc(F)c3)CC2)c1 | -27 | 0 | -1 | -19 | 0 | 85* | 0 | 0
COC(=O)COc1ccc2c(c1)O/C(=C\c1ccco1)C2=O | / | / | / | / | / | 0 | / | /
C=CCn1c(SCC(=O)c2ccc(O)c(O)c2)nnc1-c1cccc(Cl)c1 | / | / | / | / | / | 18 | / | /
COC(Cc1ccccc1N1CCCC1=O)OC | / | / | / | / | / | 14 | / | /
CC(C)(C)C1CC=C2C(C#N)=C(N)C(C#N)(C#N)C(c3cccs3)C2C1 (stereo not given) | / | / | -13 | / | -1 | 63* | 114* | 145*
CCCCCCCN1CCC(=O)N([C@H](CO)c2ccccc2)CC1 | / | / | / | / | / | 1 | / | /
COc1ccc2nc(SCC(=O)NC3(C#N)CCCCC3)[nH]c2c1 | / | / | / | / | / | 1 | / | /
O=C(CSc1nnc(-c2ccco2)c(-c2ccco2)n1)Nc1ccccc1 | 90* | -1 | -1 | 23 | 0 | 60* | 34* | 83*
CN1CCc2cccc3c2C1Cc1ccc(O)c(O)c1-3 (stereo not given) | / | / | / | / | / | 49* | 46* | 70*
CCOC(=O)c1c(C)[nH]c(C2=NNC(=Nc3ccc(OCC)cc3)SC2)c1C | -22 | -7 | 2 | -65 | 1 | 70* | 21 | 13
COc1ccc(C2C=C(c3ccc(Br)s3)Nc3ncnn32)cc1OC (stereo not given) | -6 | 1 | -12 | -58 | -1 | + | 140* | 161*
Cc1ccc(C=Nc2cccnc2N)cc1 | 16 | 3 | 7 | -11 | / | 70* | 11 | 13
Cc1oc2cc(O)ccc2c(=O)c1-c1nncn1-c1ccccc1 | 39 | 0 | -1 | -30 | 1 | 109* | 119* | 139*
COc1cc([N+](=O)[O-])c2ncsc2c1 | 12 | -9 | 0 | 9 | 1 | -2 | / | /
COc1ccc(NS(=O)(=O)c2cc(NC(=O)c3ccc(=O)[nH]c3)ccc2N2CCCC2)cc1 | / | / | / | / | / | 4 | / | /
Cc1ccc(N2C(=O)[C@@H]3[C@H](C2=O)C2c4ccccc4C=CN2[C@@H]3C(=O)c2ccco2)c(C)c1 (stereo not given in full) | / | / | -2 | / | 1 | 63* | 44* | 59*
